Results reported in PubChem BioAssay AID1159580 (chemical genetic matrix, 2015).
Hit rate of the full screen: of about 5,500 compounds, about 2,000 (36%) were called active. Inconclusive results (about 18%) are left out. Cut-off read from the data, not from the text of the source: active = normalized growth mostly below about 0.91 (no sharp cut-off); inconclusive = no clear call, values can overlap the other calls; inactive = mostly above about 0.92. Some of the results follow.

Assay: chemical genetic growth profiling, strain panel (AID 1159580);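 note: tested at 20 µM; growth read once vehicle control cultures reached saturation at 30 °C; 1 = growth at the plate median or of vehicle wells; lower values mean less growth of the strain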
Details: growth OD
[1] = S. cerevisiae deletion strains, locus YAL013W, strain DEP1, hits give low values
[2] = S. cerevisiae deletion strains, locus YGR078C, strain PAC10, hits give low values
[3] = S. cerevisiae deletion strains, locus YJR075W, strain HOC1, hits give low values
[4] = S. cerevisiae deletion strains, locus YMR263W, strain SAP30, hits give low values
[5] = S. cerevisiae deletion strains, locus YNL153C, strain GIM3, hits give low values
[6] = S. cerevisiae deletion strains, locus YNL322C, strain KRE1, hits give low values
[7] = S. cerevisiae deletion strains, locus YPL055C, strain LGE1, hits give low values
[8] = S. cerevisiae deletion strains, locus YPL241C, strain CIN2, hits give low values
[9] = S. cerevisiae deletion strains, locus YAL040C, strain CLN3, hits give low values
[10] = S. cerevisiae deletion strains, locus YER002W, strain NOP16, hits give low values
[11] = S. cerevisiae deletion strains, locus YNL175C, strain NOP13, hits give low values
[12] = S. cerevisiae deletion strains, locus YNL197C, strain WHI3, hits give low values
[13] = S. cerevisiae deletion strains, locus YNL224C, strain SQS1, hits give low values
[14] = S. cerevisiae deletion strains, locus YOR083W, strain WHI5 (second series), hits give low values

Measured: normalized growth

N#CC(C#N)=Cc1ccc(-c2cc(C(F)(F)F)ccc2Cl)o1
inactive: [1] 1.01 | S. cerevisiae deletion strains, locus YBR229C, strain ROT2, hits give low values 1.01 | S. cerevisiae deletion strains, locus YDL101C, strain DUN1, hits give low values 1.03 | S. cerevisiae deletion strains, locus YDR150W, strain NUM1, hits give low values 0.993 | S. cerevisiae deletion strains, locus YEL061C, strain CIN8, hits give low values 0.997 | [2] 1.01 | S. cerevisiae deletion strains, locus YHR030C, strain SLT2, hits give low values 0.819 | S. cerevisiae deletion strains, locus YHR087W, strain rtc3, hits give low values 1.02 | S. cerevisiae deletion strains, locus YJL187C, strain SWE1, hits give low values 0.997 | S. cerevisiae deletion strains, locus YJR043C, strain POL32, hits give low values 0.989 | [3] 0.987 | S. cerevisiae deletion strains, locus YLR039C, strain RIC1, hits give low values 0.844 | S. cerevisiae deletion strains, locus YLR058C, strain SHM2 (second series), hits give low values 0.99 | S. cerevisiae deletion strains, locus YLR085C, strain ARP6, hits give low values 0.797 | S. cerevisiae deletion strains, locus YLR262C, strain YPT6, hits give low values 0.913 | S. cerevisiae deletion strains, locus YML094W, strain GIM5, hits give low values 1.08 | S. cerevisiae deletion strains, locus YMR219W, strain ESC1, hits give low values 0.996 | [4] 0.97 | S. cerevisiae deletion strains, locus YMR307W, strain GAS1, hits give low values 0.786 | [5] 1.02 | S. cerevisiae deletion strains, locus YNL298W, strain CLA4 (second series), hits give low values 0.923 | [6] 0.986 | S. cerevisiae deletion strains, locus YNR030W, strain Alg12, hits give low values 0.962 | [7] 1.01 | [8] 0.899 | S. cerevisiae deletion strains, locus YPR135W, strain CTF4, hits give low values 0.944 | S. cerevisiae strains, strain wild type, hits give low values 0.959

CO/N=C(/C(=O)N[C@@H]1C(=O)N2C(C(=O)O)=C(COC(C)=O)CS[C@H]12)c1csc(N)n1
inactive: [1] 1.01 | [9] 1.02 | S. cerevisiae deletion strains, locus YDR363W, strain ESC2, hits give low values 1.01 | [10] 0.983 | S. cerevisiae deletion strains, locus YGR229C, strain SMI1, hits give low values 1 | [4] 0.965 | [5] 1.07 | [11] 1.01 | [12] 1.01 | [13] 0.99 | [6] 0.985 | [14] 0.978 | [8] 1

CO/N=C(/C(=O)N[C@@H]1C(=O)N2C(C(=O)O)=C(CSc3nc(=O)c(O)nn3C)CSC12)c1csc(N)n1 (stereo partly specified)
inactive: [1] 1 | [9] 1 | S. cerevisiae deletion strains, locus YCL061C, strain MRC1 (second series), hits give low values 1 | [10] 1.01 | [2] 1.01 | [3] 1 | [11] 1.01 | [12] 1.01 | [13] 1 | [14] 1 | [7] 1.01
